This passage reports Potency, outcome and max response results from PubChem BioAssay (NCATS).

A short description of experiment [1]: qHTS to identify inhibitors of the type 1 interferon - major histocompatibility complex class I in skeletal muscle: primary screen against the NCATS Mechanism Interrogation Plate v5.0 (MIPE) Libary (AID 1347411). Note: nearly all actives have a fitted effect of over 65% in size. Note: potency is the fitted concentration of half-maximal effect. In outline: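 HLA-B HiBit myoblasts, dexamethasone-free medium + 4 ng/ml IFN-b, 24 h compound, 11-pt 1:3 from 46 uM final. Readout: Nano-Glo HiBiT lytic luminescence after 10 min lysis, RT.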
Background: qHTS replaces the single test concentration by a dilution series.

Experiment [2] concerns the target Protein phosphatase 1D (Homo sapiens) (UniProt O15297). In words: RapidFire Mass Spectrometry qHTS Assay for Modulators of WT P53-Induced Phosphatase 1 (WIP1) (AID 1347424).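 Note: amount of dephosphorylated VEPPL-S-QETFS peptide product formed by WIP1; series mostly up to about 63 µM; plate controls were DMSO wells for no effect and GSK830371 inhibitor control at 10 µM for full effect.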 In outline: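 RapidFire mass spectrometry measured dephosphorylated peptide after 5 min room-temperature reaction of 2 uM VEPPL-pS-QETFS with 10 nM WIP1 (50 mM Tris-HCl pH 7.5, 30 mM MgCl2, 0.1 mM EGTA, BSA), following 1 hr compound preincubation; 1 uM isotope-labelled product standard.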

For experiment [3] the target is unchanged. In words: Rhodamine-PBP qHTS Assay for Modulators of WT P53-Induced Phosphatase 1 (WIP1) (AID 1347425). Note: % of control where 0% means no effect. Summed up: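 5 nM WIP1 + 10 uM Rh-PBP, 50 mM Tris pH 7.5, 30 mM MgCl2, 1 mM TCEP, 0.1 mM EGTA, BSA; cpds pinned, 1 hr RT; + 10 uM phosphopeptide; fluorescence 1-min reads x 11 min; delta = f1 - f0.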
Experiment [4] is described as follows: Validation qHTS assay for inhibitors of Activation Induced Cytidine Deaminase (AID): UDG Counterscreen signal (AID 1347427). Note: 0% is about no effect. Summed up: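 Fluorescence at 560 nm excitation, 665 nm emission reports UDG signal after 250 mM NaOH (2x) addition and 30 min. Enzymes (AID 1 uM, UDG 2 U/mL, at 4/3x) preincubated 10 min with compound, then 4 h with 4x 250 nM DJC20/DJC23 substrate at room temperature.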

Experiment [5] deals with Single-stranded DNA cytosine deaminase (Homo sapiens) (UniProt Q9GZX7). In words: Validation qHTS assay for inhibitors of Activation Induced Cytidine Deaminase (AID): AID signal (AID 1347429). Note: % is set by controls: 0 for no effect and ±100 for the full control effect. In outline: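 AID+UDG coupled FRET deamination; cpds up to 114 uM final; DJC20/DJC23 substrate, 4 hr RT; NaOH stop, 30 min RT; read Ex 540/Em 590.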
The nature of experiment [6]: Primary qHTS for inhibitors of La Crosse Virus (LACV) - induced cell death in SH-SY5Y cells (AID 1508616).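 Note: top concentration of the series differs between compounds; 0% = infected DMSO wells and 100% = uninfected DMSO wells; higher means more rescue of cells from virus-induced death.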 Summed up: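 Cytopathicity rescue screen: compounds pinned onto SH-SY5Y cells, which are then infected with LACV (MOI 0.01) and held 6 days at 37C. Percent activity is scaled between infected DMSO control and uninfected DMSO control.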
Experiment [7] deals with Calcium and integrin-binding protein 1 (Homo sapiens) (UniProt Q99828). In words: Validation qHTS for Identification of Calcium Integrin Binding protein 1 (CIB1) Competitor (AID 1508618). Note: % is set by controls: 0 for no effect and ±100 for the full control effect. Summed up: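 Displacement of FITC-alphaIIb peptide (100 nM) from CIB1-GST (1 uM) is monitored by polarization in quantitative HTS format; buffer carries 5 mM CaCl2 and 125 mM NaCl at pH 7.4, incubations are at room temperature.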

Experiment [8] has the same target. Kind of experiment: Primary qHTS for Identification of Calcium Integrin Binding Protein 1 (CIB1) Competitor (AID 1508620).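 Note: GST tagged CIB1 binding a fluorescein labelled alphaIIb integrin peptide tracer; top concentration of the series differs between compounds; % is set by controls: 0 for no effect and ±100 for the full control effect.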 In outline: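 CIB1-GST (1 uM final) and compound incubated 15 min at room temperature before adding FITC-alphaIIb peptide tracer (100 nM final). Competition for binding read by fluorescence polarization (ex 480, em 540) after another 15 min at room temperature.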

The nature of experiment [9]: Primary qHTS for small molecule stabilizers of the endoplasmic reticulum resident proteome: Secreted ER Calcium Modulated Protein (SERCaMP) assay (AID 1508630). Note: % is set by controls: 0 for no effect and ±100 for the full control effect. Summed up: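 The SH-SY5Y reporter protocol was run at 3 concentrations up to 38.3 uM (primary) or 11 concentrations (follow-up): 16 h compound, 100 nM thapsigargin for 4 h, then extracellular luciferase luminescence.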

The nature of experiment [10]: A High-Content qHTS Against Drug Library for the Identification of Small Molecules that Inhibit DYT1 Early Onset Primary Dystonia-Associated Cell Pathology (AID 1645839; calls by dose curve; note: series mostly up to about 46 µM). In outline: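 High-content imaging quantified EGFP-TorsinA mislocalization in HEK293-derived cells inducibly expressing DYT1 mutant torsinA, after 48 h exposure to compound given together with tetracycline induction. Cell count served as a toxicity channel alongside %pathology.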

For experiment [11], the target named is Cytochrome P450 2D6 (Homo sapiens) (UniProt P10635). In words: Cytochrome P450 family 2 subfamily D member 6 (CYP2D6) small molecule antagonists: luciferase biochemical (cell-free) qHTS assay (AID 1645840; active = well fitted curve in the direction sought with a large enough effect in the repeat runs; an effect the other way counts as inactive or inconclusive; note: nearly all actives have a fitted effect of over 55% in size; note: potency is the fitted concentration of half-maximal effect). In outline: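 P450-Glo CYP2D6 system: proluciferin substrate converted by enzyme to luciferin, read by luminescence proportional to activity. Enzyme-substrate mix with compound 10 min at room temperature, then NADPH regeneration 1 h before detection reagent.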

The target of experiment [12] is Cytochrome P450 2C9 (Homo sapiens) (UniProt P11712). In words: Cytochrome P450 family 2 subfamily C member 9 (CYP2C9) small molecule antagonists: luciferase biochemical (cell-free) qHTS assay (AID 1645842; active = well fitted curve in the direction sought with a large enough effect in the repeat runs; an effect the other way counts as inactive or inconclusive; note: nearly all actives have a fitted effect of over 55% in size; note: potency is the fitted concentration of half-maximal effect). In outline:
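P450-Glo CYP2C9 system: proluciferin substrate with enzyme in mix containing 0.4% BSA, 10 min at room temperature, then NADPH regeneration solution added and incubated 1 h at 37C. Detection reagent stopped reaction; luminescence read after 20 min as RLU.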

Another experiment concerns the target Papain (Carica papaya) (UniProt P00784). Kind of experiment: Primary qHTS assay for inhibitors of the protease papain (AID 1645873).
Experiment [13] in a line: Primary qHTS for inhibitors of nuclear receptor binding SET domain protein 2 (NSD2) in an isogenic RCH-ACV NSD2 p.E1099K mutant (9B) (AID 1645876). Note: nearly all actives have a fitted effect of over 70% in size. Note: potency is the fitted concentration of half-maximal effect.
In experiment [14] the target is Calcium and integrin-binding protein 1 (Homo sapiens) (UniProt Q99828). In words: Confirmatory qHTS for Identification of Calcium Integrin Binding Protein 1 (CIB1) Competitor (AID 1508617). Note: potency is the fitted concentration of half-maximal effect; nearly all actives have a fitted effect of over 65% in size. Summed up: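 Confirmatory qHTS measures displacement of a FITC-alphaIIb peptide (100 nM) from CIB1-GST (1 uM) by fluorescence polarization. Calcium-containing HEPES buffer, pH 7.4; two 15 min room-temperature incubations.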

Experiment [15] in a line: Counterscreen qHTS for small molecule stabilizers of the endoplasmic reticulum resident proteome: GLuc-NoTag assay (AID 1508627).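 Note: SH-SY5Y cells given compound then 100 nM thapsigargin to empty ER calcium; series mostly up to about 76 µM; 0% = thapsigargin alone and -100% = DMSO vehicle control.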 In outline:
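Counterscreen line: SH-SY5Y-GLuc-NoTag cells, treated with compound 19 hr before a 4 hr, 100 nM thapsigargin calcium depletion. Secreted Gaussia luciferase in the medium was measured by luminescence after coelenterazine was added (0.07x final), with cells unlysed.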

The nature of experiment [16]: Cell Viability qHTS for small molecule stabilizers of the endoplasmic reticulum resident proteome (AID 1508629). As to conditions: cell viability counter-screen, 100 nM thapsigargin for final 4 h.

Each structure is given as a SMILES string. Values without a mark were called inactive. Records with an inconclusive call do not appear. Active and inactive are the calls of the source. Unless noted, calls come from the whole dose curve; as a rule, active = well fitted curve in the direction sought with a large enough effect; inconclusive = small, poorly fitted or top-dose-only effect, or another doubt; inactive = no such curve, though single readings can be large; an effect the other way counts as inactive or inconclusive.

Chain of Papain (Carica papaya) (P00784 whole entry, looked up, the tested form may be a part): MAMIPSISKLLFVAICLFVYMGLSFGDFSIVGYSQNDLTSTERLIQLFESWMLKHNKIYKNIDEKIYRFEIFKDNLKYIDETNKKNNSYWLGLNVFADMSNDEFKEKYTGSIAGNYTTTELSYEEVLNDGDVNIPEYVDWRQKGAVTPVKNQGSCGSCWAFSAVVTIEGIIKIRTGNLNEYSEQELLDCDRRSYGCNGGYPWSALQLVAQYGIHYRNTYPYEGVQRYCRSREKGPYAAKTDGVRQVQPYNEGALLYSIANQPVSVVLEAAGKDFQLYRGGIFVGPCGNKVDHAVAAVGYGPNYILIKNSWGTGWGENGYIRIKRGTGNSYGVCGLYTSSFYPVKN
Chain of Cytochrome P450 2C9 (Homo sapiens) (P11712 whole entry, looked up): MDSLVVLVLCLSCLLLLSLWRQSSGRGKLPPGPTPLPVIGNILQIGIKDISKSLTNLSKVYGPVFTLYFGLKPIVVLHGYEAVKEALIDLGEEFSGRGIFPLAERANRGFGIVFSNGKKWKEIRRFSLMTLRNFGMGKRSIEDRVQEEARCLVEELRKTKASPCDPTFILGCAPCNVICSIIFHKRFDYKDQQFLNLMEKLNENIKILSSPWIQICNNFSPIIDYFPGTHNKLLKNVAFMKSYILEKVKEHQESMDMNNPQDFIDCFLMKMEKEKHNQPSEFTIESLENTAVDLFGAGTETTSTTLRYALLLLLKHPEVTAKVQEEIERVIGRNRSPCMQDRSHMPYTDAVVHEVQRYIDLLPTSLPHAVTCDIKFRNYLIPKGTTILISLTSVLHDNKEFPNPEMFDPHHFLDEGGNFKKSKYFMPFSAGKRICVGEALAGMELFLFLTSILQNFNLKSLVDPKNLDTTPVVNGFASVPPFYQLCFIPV
Chain of Protein phosphatase 1D (Homo sapiens) (O15297 whole entry, looked up): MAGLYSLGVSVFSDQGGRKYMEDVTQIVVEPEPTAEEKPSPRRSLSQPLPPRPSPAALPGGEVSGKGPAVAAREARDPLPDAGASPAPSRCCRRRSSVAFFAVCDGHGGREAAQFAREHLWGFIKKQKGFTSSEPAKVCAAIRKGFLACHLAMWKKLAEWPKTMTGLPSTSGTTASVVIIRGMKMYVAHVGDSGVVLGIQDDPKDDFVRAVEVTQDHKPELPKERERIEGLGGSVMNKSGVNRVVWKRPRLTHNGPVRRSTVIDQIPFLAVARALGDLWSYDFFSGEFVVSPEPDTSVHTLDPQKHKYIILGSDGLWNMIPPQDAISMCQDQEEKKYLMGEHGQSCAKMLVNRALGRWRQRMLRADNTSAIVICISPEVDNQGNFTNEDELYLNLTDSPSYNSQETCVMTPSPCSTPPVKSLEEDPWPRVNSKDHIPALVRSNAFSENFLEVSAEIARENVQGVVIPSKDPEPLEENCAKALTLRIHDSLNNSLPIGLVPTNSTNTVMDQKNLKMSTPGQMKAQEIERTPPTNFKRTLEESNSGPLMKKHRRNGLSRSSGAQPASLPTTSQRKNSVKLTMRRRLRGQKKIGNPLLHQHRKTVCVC
Chain of Cytochrome P450 2D6 (Homo sapiens) (P10635 whole entry, looked up): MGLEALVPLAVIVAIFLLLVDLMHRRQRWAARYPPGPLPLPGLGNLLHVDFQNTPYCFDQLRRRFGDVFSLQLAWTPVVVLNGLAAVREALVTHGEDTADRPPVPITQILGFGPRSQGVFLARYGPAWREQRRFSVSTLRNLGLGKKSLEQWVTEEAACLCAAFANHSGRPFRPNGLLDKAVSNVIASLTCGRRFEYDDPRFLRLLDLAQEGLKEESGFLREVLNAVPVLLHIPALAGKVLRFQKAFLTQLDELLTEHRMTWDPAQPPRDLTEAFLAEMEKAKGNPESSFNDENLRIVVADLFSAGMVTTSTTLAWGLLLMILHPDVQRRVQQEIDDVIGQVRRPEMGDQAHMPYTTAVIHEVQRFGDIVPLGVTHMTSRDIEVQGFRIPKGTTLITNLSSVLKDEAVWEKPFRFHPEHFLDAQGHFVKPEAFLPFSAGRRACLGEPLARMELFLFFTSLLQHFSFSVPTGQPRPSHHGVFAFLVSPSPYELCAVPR
Chain of Calcium and integrin-binding protein 1 (Homo sapiens) (Q99828 whole entry, looked up): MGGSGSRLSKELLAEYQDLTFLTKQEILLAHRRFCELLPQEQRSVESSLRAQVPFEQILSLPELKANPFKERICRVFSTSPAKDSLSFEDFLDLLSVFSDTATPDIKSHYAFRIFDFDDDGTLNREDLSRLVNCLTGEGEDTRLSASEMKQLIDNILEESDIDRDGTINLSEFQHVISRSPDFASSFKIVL
Chain of Single-stranded DNA cytosine deaminase (Homo sapiens) (Q9GZX7 whole entry, looked up): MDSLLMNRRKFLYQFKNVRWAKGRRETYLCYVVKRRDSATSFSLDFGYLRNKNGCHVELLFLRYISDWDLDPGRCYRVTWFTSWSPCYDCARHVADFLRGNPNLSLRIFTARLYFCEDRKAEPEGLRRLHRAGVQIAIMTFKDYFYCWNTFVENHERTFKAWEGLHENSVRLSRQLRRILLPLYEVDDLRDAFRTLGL

`CC(=O)Oc1ccccc1C(=O)O`: the Potency result in experiment [1], in experiment [2], in experiment [5], in experiment [7], in experiment [9] and in experiment [10] was “inactive” each time. The Potency entry (in experiment [12]; with Papain (Carica papaya); in [13]) was “inactive” in each case. The compound was called inactive in experiment [3], in experiment [4], in experiment [6] and in [8]. Further, the Potency in experiment [11] is 15.5 µM (active).
Regarding `COc1ccc2nc(S(=O)Cc3ncc(C)c(OC)c3C)[nH]c2c1` (configuration not stated), the Potency result in experiment [1], in experiment [2], in experiment [15], in experiment [9], in [10] and in experiment [11] was “inactive” each time. For the same compound, the Potency result in [13] was “inactive”. Moreover, the outcome in experiment [6] was inactive. Further, in experiment [14], the Potency is 39.8 µM (active). The max response in experiment [16] was -2.62%.
Regarding `O=c1ncn2nc(Sc3ccc(F)cc3F)ccc2c1-c1c(Cl)cccc1Cl`, the Potency result in experiment [1] was “inactive”.
In the case of `CNC[C@H](O)c1cccc(O)c1`, the Potency entry in experiment [1], in experiment [2], in experiment [5], in [10], in experiment [11] and in experiment [12] was “inactive” each time. Moreover, the Potency entry (with Papain (Carica papaya); in experiment [13]) was “inactive” in each case. Further, the call in experiment [3], in experiment [4] and in [6] was inactive.
Regarding `Fc1ccc(Cl)cc1-c1nc(Nc2ccncc2)c2nccnc2n1`, the Potency entry in experiment [1] was “inactive”.
For `CCC(C)n1ncn(-c2ccc(N3CCN(c4ccc(OC[C@H]5CO[C@](Cn6cncn6)(c6ccc(Cl)cc6Cl)O5)cc4)CC3)cc2)c1=O` (some centres not stated), the Potency result in experiment [1], in experiment [2], in experiment [9] and in experiment [11] was “inactive” each time. For the same compound, the compound was classed as inactive in [6] and in experiment [8]. Besides, the Potency in [12] was 11 µM (active); in experiment [13], 0.502 µM (active).
Take `CCc1ccc(CCOc2ccc(CC3SC(=O)NC3=O)cc2)nc1` (configuration not stated): the Potency result in experiment [1], in [2], in experiment [9], in [10], in experiment [11] and in [13] was “inactive” in each case. Also, the outcome in experiment [6] was inactive.
With `CS(=O)(=O)c1cccc(CNc2nc(Nc3ccc4c(c3)CCC(=O)N4)ncc2C(F)(F)F)c1`, the Potency in experiment [1] is 10.4 µM (active); in experiment [12], 0.169 µM (active); in experiment [13], 3.32 µM (active). The Potency entry (in experiment [7]; in [11]; with Papain (Carica papaya)) was “inactive” throughout. Also, the result in experiment [8] was inactive.
Turning to `COc1ccc(CCN2CCN(CCCc3ccccc3)CC2)cc1OC`, the Potency entry in [1], in experiment [9], in [12] and in [13] was “inactive” throughout. Further, the result in [8] was inactive. In experiment [11], the Potency is 8.49 µM (active).
As to `COc1ccc(CC2=NN3C([C@@H](CCc4ccccc4)[C@@H](C)O)=NC(C)C3C(=O)N2)cc1OC` (some centres not stated), the Potency result in experiment [1] and in [9] was “inactive” each time. Also, the outcome in [8] was inactive.
With `C[C@]12CCC(=O)C=C1CC[C@@H]1[C@@H]2[C@@H](O)C[C@@]2(C)[C@H]1CC[C@]2(O)C(=O)CO`, the Potency result (in experiment [1]; in [2]; in experiment [10]; in [11]; in [12]; with Papain (Carica papaya)) was “inactive” in each case. Besides, the Potency result in [13] is “inactive”. For the same compound, the compound was classed as inactive in experiment [6].
For `Cn1cnc2c(F)c(Nc3ccc(Br)cc3Cl)c(C(=O)NOCCO)cc21`, the Potency entry in experiment [1], in experiment [2], in experiment [9], in experiment [10], in experiment [11] and in experiment [13] was “inactive” in each case. Also, the outcome in experiment [6] and in experiment [8] was inactive. The Potency in [12] is 8.71 µM (active).
As to `Cc1cc(-c2ccc(CC(=O)Nc3ccc(-c4cccnc4)cc3)cc2)ccn1`, the Potency result in experiment [1] and in [9] was “inactive” each time. Further, the outcome in [8] was inactive.
Regarding `CN(C(=O)c1ccc(F)cc1C(F)(F)F)C1CCN(c2nnc(-c3ccnn3C)c3ccccc23)CC1`, the Potency result in experiment [1], in experiment [9] and in experiment [11] was “inactive” throughout. Besides, the outcome in [8] was inactive.
